Here are results for seven compounds from PMC5540273 (PLoS ONE, 2017).

Test systems include BMX; BRAF; BRSK1; BRSK2; BTK; BUB1; CAMK1B; CAMK1D; CAMK1G.
Holding throughout (settings): concentration: 1 μM,replicates: in singlicate; n = 1
A further test concerns T1, BRK.
T1 construct: gene PTK6

The structures appear in SMILES notation.
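Note: KINOMEscan kinase panel screen.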

As for `COC(=O)Nc1nc2cc(Oc3ccc(NC(=O)Nc4cc(C(F)(F)F)ccc4Cl)cc3)ccc2[nH]1.Cl` [GW697465], the “%Inh” value in the test with BMX was found to be 95.2%; in the test with BRAF, 41%; in the test with BRK, 12%; with BRSK1, 0%; in the test with BRSK2 it was 0%; with BTK, 7%. For the same compound, the “%Inh” value in the test with BUB1 worked out at 67%; in the test with CAMK1B, 0%; with CAMK1D, 13%; in the test on CAMK1G, 0%.
Consider `Cc1ccn2nc(-c3ccc(F)cc3)c(-c3ccncc3)c2c1.Cl` [GW457859], for which the “%Inh” value in the test on BMX amounted to 8%; in the test with BRAF, 49%; in the test on BRK, 0%; in the test on BRSK1 it was 0%; in the test with BRSK2, 0%; with BTK it was 22%. Further, the “%Inh” value with BUB1 is given as 87%; in the test with CAMK1B, 30%; with CAMK1D it was 1%; in the test on CAMK1G it was 0%.
As for `N#Cc1cccc(C(=O)NC2CCN(c3ccnc(Nc4ccc(F)cc4)n3)C2)c1` (stereo not shown) [GSK1379708], the “%Inh” value with BMX amounted to 6%; in the test on BRAF it was 0%; in the test with BRK, 16%; in the test with BRSK1, 0%; in the test with BRSK2, 0%; in the test on BTK, 0%. Besides, the “%Inh” value in the test with BUB1 is on record as 31%; with CAMK1B, 0%; in the test on CAMK1D, 5%; with CAMK1G, 0%.
With `CC(C)c1nc(-c2cccc(NS(=O)(=O)c3ccccc3)c2)c(-c2ccnc(Nc3ccc4c(c3)CN(C)CC4)n2)s1` [GSK1649598], the “%Inh” value in the test on BMX amounted to 96.2%; in the test on BRAF it was 99.9%; in the test on BRK, 99.4%; in the test on BRSK1 it was 24%; with BRSK2, 46%; in the test with BTK, 84%. Further, the “%Inh” value in the test on BUB1 worked out at 82%; in the test with CAMK1B, 0%; in the test with CAMK1D it was 42%; with CAMK1G, 11%.
In the case of `O=C(Nc1cccc(C(F)(F)F)c1)c1cccc(Oc2ccc3nccn3n2)c1`, the “%Inh” value in the test on BMX was 8%; with BRAF, 76%; with BRK, 4%; in the test on BRSK1 it was 31%; in the test on BRSK2 it was 100%; in the test with BTK, 0%. Besides, the “%Inh” value in the test with BUB1 is recorded as 12%; in the test on CAMK1B, 0%; in the test with CAMK1D it was 3%; with CAMK1G, 0%.
Take `O=C(NCC1CC1)c1ccc(-c2cc(C(=O)NC3CC3)ccc2F)cc1` [GW810445]: the “%Inh” value in the test with BMX, with BRAF, with BRK, in the test with BRSK1, in the test on BRSK2 and in the test on BTK was 0% each time. The “%Inh” value in the test on BUB1 is 22%; in the test with CAMK1B, 21%; in the test on CAMK1D, 0%; in the test on CAMK1G it was 0%.
In the case of `Cc1ccc(CC(=O)N2CCc3cc(-c4cn(C)c5ncnc(N)c45)ccc32)cc1` [GSK2634758], the “%Inh” value is listed as 12% with BMX; 0% in the test on BRAF; 78% in the test on BRK; 2% in the test with BRSK1; 0% with BRSK2; 15% with BTK. Besides, the “%Inh” value in the test on BUB1 is 12%; with CAMK1B, 0%; in the test on CAMK1D, 19%; in the test with CAMK1G it was 23%.
